Source: PubChem BioAssay (Tox21)
Results filed as inconclusive are left out. The source made the active and inactive calls. Unless noted, calls come from the whole dose curve.

How the values were obtained:
[1] = qHTS assay to identify small molecule agonists of the vitamin D receptor (VDR) signaling pathway - cell viability counter screen (AID 743224; active = well fitted cell-killing curve with a large enough effect in the repeat runs; note: series mostly up to about 63 µM; nearly all actives have a fitted effect of over 50% in size)
In short: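 Luminescence from CellTiter-Glo, read after 30 min at room temperature, reports viability of VDR-bla cells treated with compounds for 16 h at 37C in the wells used for the beta-lactamase FRET read.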

[2] = qHTS assay to identify small molecule antagonists of the vitamin D receptor (VDR) signaling pathway - cell viability counter screen (AID 743225; active = well fitted cell-killing curve with a large enough effect in the repeat runs; note: nearly all actives have a fitted effect of over 50% in size)
In short: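 Same-well multiplex: following 16 h treatment of HEK 293T cells carrying a UAS-driven beta-lactamase reporter with compound and agonist (3 nM final), and a 2 h FRET substrate step, CellTiter-Glo was added and luminescence read after 30 min.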

[3] = qHTS assay to identify small molecule agonists of the NFkB signaling pathway (AID 1159509; active = well fitted curve in the direction sought with a large enough effect in the signal ratio in the repeat runs, not every such curve was filed as active; the % refers to the signal ratio; note: series mostly up to about 61 µM)
In short: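 NFkB-bla ME-180 cells with a beta-lactamase reporter under an NF-kB response element were plated overnight, treated with compounds in DMSO for 5 hr at 37 C, then loaded with FRET substrate for 1.5 hr at room temperature.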

[4] = qHTS assay to identify small molecule agonists of the NFkB signaling pathway - cell viability counter screen (AID 1159515); note: series mostly up to about 61 µM; nearly all actives have a fitted effect of over 55% in size
In short: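 Luminescence from CellTiter-Glo (30 min, room temperature) gives viability, measured in the same wells as the beta-lactamase reporter read. Cells were NFkB-bla ME-180, 2,000 per well, treated 5 hr with compounds.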

[5] = qHTS assay to identify small molecule agonists of the endoplasmic reticulum stress response signaling pathway (AID 1159516; active = well fitted activation curve with a large enough effect in the signal ratio in the repeat runs, not every such curve was filed as active; the % refers to the signal ratio)
In short: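 Read-out is beta-lactamase cleavage of a FRET substrate (405 nm excitation; 460 and 530 nm emissions) in ESRE-bla HeLa cells after a 5 hr compound exposure at 37 C. Substrate incubation ran 2 hr at room temperature.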

[6] = qHTS assay to identify small molecule agonists of the endoplasmic reticulum stress response signaling pathway - cell viability counter screen (AID 1159517);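 note: HeLa cells carrying an ER stress response element beta-lactamase reporter; series mostly up to about 61 µM; nearly all actives have a fitted effect of over 50% in size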
In short: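 Counter-screen wells were identical to the reporter wells. Cells were plated at 1,500 per well and dosed for 5 hr, then read for luminescence 30 min after CellTiter-Glo addition.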

[7] = qHTS assay to identify small molecule antagonists of the retinoid-related orphan receptor gamma (ROR-gamma) signaling pathway - cell viability counter screen (AID 1159520; active = well fitted cell-killing curve with a large enough effect in the repeat runs; note: nearly all actives have a fitted effect of over 50% in size)
In short: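 Tet-on ROR gamma CHO cells were given compounds for 2 hr, then doxycycline hyclate at 1 uM final, and incubated 16 hr at 37 C. Viability was measured as ATP content by CellTiter-Glo luminescence.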

[8] = qHTS assay to identify small molecule agonists of the AP-1 signaling pathway - cell viability counter screen (AID 1159525); note: nearly all actives have a fitted effect of over 55% in size
In short: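 AP-1-bla ME-180 cells in Opti-MEM with 0.5% dialyzed FBS, compound exposure 5 h at 37 C in 15-point titration. Viability read in the same wells as ATP content by CellTiter-Glo luminescence, normalised to tetra-n-octylammonium bromide and DMSO controls.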

[9] = qHTS assay to identify small molecule agonists of the AP-1 signaling pathway (AID 1159526)

Measured: Potency

O=S(=O)(O)C(F)(F)F
inactive: all assays above

OC[C@H]1O[C@@H](O[C@H]2[C@H](O)[C@@H](O)[C@H](O)O[C@@H]2CO)[C@H](O)[C@@H](O)[C@H]1O
inactive: all assays above

CS(=O)(=O)c1ccc([C@@H](O)[C@@H](CF)NC(=O)C(Cl)Cl)cc1
inactive: all assays above

COC(=O)c1ccc(OC)cc1
inactive: all assays above

CCOC(=O)c1ccccc1O
inactive: all assays above

CCN1CC(CCN2CCOCC2)C(c2ccccc2)(c2ccccc2)C1=O (stereo not given)
inactive: all assays above

O=C(O)c1cccc(Cl)c1Cl
inactive: all assays above

CCOC(=O)[C@H](CCc1ccccc1)N[C@@H](C)C(=O)N1Cc2cc(OC)c(OC)cc2C[C@H]1C(=O)O
inactive: all assays above

CCN[C@H]1CN(CCCOC)S(=O)(=O)c2sc(S(N)(=O)=O)cc21
inactive: all assays above

CCC(=O)Nc1ccc(O)cc1
inactive: all assays above

Nc1cccc(S(=O)(=O)O)c1
inactive: all assays above

CC(=O)OC(C)OC(C)=O
inactive: all assays above

CCCCC(=O)O[C@]1(C(=O)CO)[C@H](C)C[C@H]2[C@@H]3CCC4=CC(=O)C=C[C@]4(C)[C@@]3(F)[C@@H](O)C[C@@]21C
inactive: all assays above

COc1cc(N)c(Cl)cc1C(=O)NC1CCN(Cc2ccccc2)CC1
inactive: all assays above

COc1nc(C)nc(NC(=O)NS(=O)(=O)c2ccccc2OCCCl)n1
inactive: all assays above

CC(=O)N[C@@H](CC(C)C)C(=O)O
inactive: all assays above

CCCCC(CC)COC(=O)COc1cc(Cl)c(Cl)cc1Cl (stereo not given)
inactive: all assays above

COc1cc(C)ccc1C(C)C
inactive: all assays above

CCCC(CCC)(C(=O)OCC)C(=O)OCC
inactive: all assays above

CCCCCCCCCC/C=C/C#N
inactive: all assays above

CCCCNc1cc(C(=O)O)cc(S(N)(=O)=O)c1Oc1ccccc1
inactive: all assays above

CO[Si](C)(C)OC
inactive: all assays above

Cc1onc(-c2ccccc2)c1C(=O)Cl
inactive: all assays above

c1ccc(CN(CC2=NCCN2)c2ccccc2)cc1
inactive: all assays above

OCCN1CCN(CCO)CC1
inactive: all assays above
